According to the supplement of paper PMC6331611:
“And” between values parts separate entries of the source, which are not always exact repeats. Equal values may be shown once. ± gives the standard deviation of the averaged measurements. Over roughly 1,600 compounds, “normalized intracellular growth (luminescence, IQM-normalized) in RAW264.7 macrophages” has its median near 1; the lowest 2% begin near 0.43. The sample holds the lowest values, similar compounds and a random draw of the others, so the mix is not that of the screen.

Test system: Salmonella enterica serovar Typhimurium SL1344
Experiment: normalized intracellular growth (luminescence, IQM-normalized) in RAW264.7 macrophages (fraction of plate interquartile mean); higher = more bacterial growth (less inhibition)
Settings: 10 µM

Row | Compound | normalized intracellular growth (time point: T3 (3 h)) | normalized intracellular growth (time point: Tfinal (~6 h))
1 | CC/C=C\C/C=C\C/C=C\C/C=C\C/C=C\C/C=C\CCC(=O)O | 0.977 ± 0.069 | 1.02 ± 0.09
2 | Nc1nc(=O)[nH]cc1F | 1.07 ± 0.058 | 1.28 ± 0.1
3 | CC[C@H]1OC(=O)[C@H](C)[C@@H](O[C@H]2C[C@@](C)(OC)[C@@H](O)[C@H](C)O2)[C@H](C)[C@@H](O[C@@H]2O[C@H](C)C[C@H](N(C)C)[C@H]2O)[C@](C)(O)C[C@@H](C)C(=O)[C@H](C)[C@@H](O)[C@]1(C)O | 0.964 and 0.725 | 0.913 and 0.963
4 | COc1ccc2cc(C(C)C(=O)O)ccc2c1 (stereo unspecified) | 1.04 ± 0.036 | 1.09 ± 0.089
5 | CC(=O)OCC(=O)[C@@]1(O)CC[C@H]2[C@@H]3CCC4=CC(=O)C=C[C@]4(C)[C@H]3[C@@H](O)C[C@@]21C | 0.822 ± 0.19 | 0.823 ± 0.06
6 | C#C[C@]1(OC(C)=O)CC[C@H]2[C@@H]3CCC4=CC(=O)CC[C@@H]4[C@H]3CC[C@@]21C | 1.03 ± 0.046 | 0.972 ± 0.043
7 | CC(C)C[C@@H]1NC(=O)[C@H](CCCN)NC(=O)[C@H](C(C)C)NC(=O)[C@H](Cc2ccc(O)cc2)N[C@@H](CCC(=O)O)C(=O)N[C@@H](CC(N)=O)C(=O)[C@@H](Cc2ccccc2)NC(=O)[C@H](Cc2ccccc2)NC(=O)[C@@H]2CCCN2C(=O)[C@@H](Cc2ccccc2)NC1=O | 0.95 ± 0.055 | 1 ± 0.064
8 | N[C@@H](C(=O)N[C@@H]1C(=O)N2C(C(=O)O)=C(Cl)CS[C@H]12)c1ccccc1 | 1.03 ± 0.054 | 1.08 ± 0.021
9 | COCC1=C(C(=O)OC(C)OC(=O)OC(C)C)N2C(=O)[C@@H](NC(=O)/C(=N\OC)c3csc(N)n3)[C@H]2SC1 (stereo partly specified) | 0.953 ± 0.066 | 1.06 ± 0.2
10 | CC(=O)OCC1=C(C(=O)O)N2C(=O)[C@@H](NC(=O)Cc3cccs3)[C@H]2SC1 | 0.979 ± 0.037 | 1.01 ± 0.027
11 | NC(=O)NC(=O)Cc1ccccc1 | 0.993 ± 0.021 | 0.979 ± 0.038
12 | CC(=O)[C@@]1(O)CC[C@H]2[C@@H]3C=C(Cl)C4=CC(=O)[C@@H]5C[C@@H]5[C@]4(C)[C@H]3CC[C@@]21C | 1.06 ± 0.049 | 0.762 ± 0.26
13 | CO/N=C(\C(=O)N[C@@H]1C(=O)N2C(C(=O)O)=C(C[N+]3(C)CCCC3)CS[C@H]12)c1csc(N)n1 | 1.01 ± 0.054 | 0.0358 ± 0.0021
14 | C=CC1=C(C(=O)O)N2C(=O)[C@@H](NC(=O)/C(=N\O)c3csc(N)n3)[C@H]2SC1 | 0.973 ± 0.034 | 0.0262 ± 0.0031
15 | CCC(=O)O[C@H]1[C@H](O[C@@H]2[C@@H](C)[C@H](O[C@H]3C[C@@](C)(OC)[C@@H](O)[C@H](C)O3)[C@@H](C)C(=O)O[C@H](CC)[C@@](C)(O)[C@H](O)[C@@H](C)C(=O)[C@H](C)C[C@@]2(C)O)O[C@H](C)C[C@@H]1N(C)C | 0.792 ± 0.092 | 0.901 ± 0.065
16 | Cc1c2oc3c(C)ccc(C(=O)N[C@@H]4C(=O)N[C@H](C(C)C)C(=O)N5CCC[C@H]5C(=O)N(C)CC(=O)N(C)[C@@H](C(C)C)C(=O)O[C@@H]4C)c3nc-2c(C(=O)N[C@@H]2C(=O)N[C@H](C(C)C)C(=O)N3CCC[C@H]3C(=O)N(C)CC(=O)N(C)[C@@H](C(C)C)C(=O)O[C@@H]2C)c(N)c1=O | 0.861 ± 0.057 | 1.05 ± 0.12
17 | CC[C@H]1OC(=O)[C@H](C)[C@@H](O[C@H]2C[C@@](C)(OC)[C@@H](O)[C@H](C)O2)[C@H](C)[C@@H](O[C@@H]2O[C@H](C)C[C@H](N(C)C)[C@H]2O)[C@](C)(O)C[C@@H](C)CN(C)[C@H](C)[C@@H](O)[C@]1(C)O | 1.05 ± 0.039 | 0.00697 ± 0.00054
18 | Nc1nc(N)c2nc(CNc3ccc(C(=O)N[C@@H](CCC(=O)O)C(=O)O)cc3)cnc2n1 | 0.994 ± 0.021 | 1.09 ± 0.15
19 | CCCCCC(C)N (stereo unspecified) | 0.993 ± 0.077 | 0.979 ± 0.12
20 | CC1(C)[C@H]2CC[C@]1(CS(=O)(=O)O)C(=O)C2=Cc1ccc(C=C2C(=O)[C@@]3(CS(=O)(=O)O)CC[C@@H]2C3(C)C)cc1 | 0.978 ± 0.028 | 1.17 ± 0.22
21 | N#Cc1ccc2c(c1)N(CCCN1CCC(O)CC1)c1ccccc1S2 | 1.04 ± 0.014 | 0.869 ± 0.15
22 | O=c1[nH]cc(F)c(=O)[nH]1 | 0.731 ± 0.089 | 0.153 ± 0.006
23 | CCCCCCCC/C=C\CCCCCCCC(=O)O.NCCO | 1.05 ± 0.035 | 1.09 ± 0.041

Row | Compound | normalized intracellular growth (time point: T3 (3 h)) | normalized intracellular growth (time point: Tfinal (~6 h))
24 | CC(C)Nc1ncccn1 | 0.928 ± 0.053 | 1.05 ± 0.2
25 | CC(=O)OCC1=C(C(=O)O)N2C(=O)[C@@H](NC(=O)CSc3ccncc3)[C@H]2SC1 | 1 ± 0.024 | 0.957 ± 0.042
26 | C[N+](C)(C)CC(O)CC(=O)[O-] (stereo unspecified) | 0.978 ± 0.032 | 0.91 ± 0.16
27 | NCCNCCNCCN | 0.972 ± 0.044 | 1.2 ± 0.037
28 | CC[C@H]1OC(=O)[C@H](C)[C@@H](O[C@H]2C[C@@](C)(OC)[C@@H](O)[C@H](C)O2)[C@H](C)[C@@H](O[C@@H]2O[C@H](C)C[C@H](N(C)C)[C@H]2O)[C@](C)(O)C[C@@H](C)/C(=N\OCOCCOC)[C@H](C)[C@@H](O)[C@]1(C)O | 1.06 ± 0.03 | 0.825 ± 0.42
29 | CC(=O)c1ccc2c(c1)N(CCCN1CCN(CCO)CC1)c1ccccc1S2 | 1.04 ± 0.024 | 0.807 ± 0.11
30 | CC(C)(C)C(=O)C(Oc1ccc(Cl)cc1)n1ccnc1 (stereo unspecified) | 1.042 ± 0.0043 | 1.12 ± 0.016
31 | Cn1nnnc1SCC1=C(C(=O)O)N2C(=O)[C@@H](NC(=O)[C@H](O)c3ccccc3)[C@H]2SC1 | 1.08 ± 0.041 | 1.02 ± 0.17
32 | O=C(NCCCN1CCOCC1)c1ccc(Cl)cc1 | 1.25 ± 0.11 | 1.35 ± 0.15
33 | CCCCCCCCCCC[C@@H](C[C@@H]1OC(=O)[C@H]1CCCCCC)OC(=O)[C@H](CC(C)C)NC=O | 0.987 ± 0.091 | 1.21 ± 0.048
34 | C[C@]12C=CC(=O)C=C1CC[C@@H]1[C@@H]2[C@@H](O)C[C@@]2(C)[C@H]1CC[C@]2(O)C(=O)CO | 0.8 ± 0.15 | 0.888 ± 0.078
35 | CCCCCCCCCCOc1cc2c(O)c(C(=O)OCC)cnc2cc1OCC | 0.942 ± 0.08 | 0.973 ± 0.13
36 | CC1(C)OC(=O)C(OCC2CC2)=C1c1ccc(S(C)(=O)=O)cc1 | 1.15 ± 0.017 | 1.2 ± 0.13
37 | CCC(=O)O[C@H](CC(=O)O)C[N+](C)(C)C | 1.06 ± 0.052 | 1 ± 0.028
38 | Nc1ccc(C(=O)O)cc1 | 1.023 ± 0.0022 | 0.829 ± 0.11
39 | O=C(c1cccnc1)N1CCOCC1 | 1.01 ± 0.09 | 0.728 ± 0.18
40 | CC=CC1=C(C(=O)O)N2C(=O)[C@@H](NC(=O)[C@H](N)c3ccc(O)cc3)[C@H]2SC1 | 1.06 ± 0.039 | 0.738 ± 0.11
41 | O=C(O)/C=C/C(=O)O | 1.14 ± 0.1 | 1.03 ± 0.16
42 | Cc1nnc(SCC2=C(C(=O)O)N3C(=O)[C@@H](NC(=O)Cn4cnnn4)[C@H]3SC2)s1 | 1.09 ± 0.087 | 1.2 ± 0.074
43 | Cc1oc(=O)oc1CN1CCN(c2cc3c(cc2F)c(=O)c(C(=O)O)c2n3C(C)S2)CC1 (stereo unspecified) | 1.14 ± 0.069 | 0.0187 ± 0.0013
44 | C[C@H]1C[C@@H]2[C@H]([C@@H](O)C[C@@]3(C)[C@H]2CC[C@]3(O)C(=O)CO)[C@@]2(C)C=CC(=O)C=C12 | 1.07 ± 0.02 | 0.417 ± 0.054
45 | CC[C@H]1OC(=O)[C@H](C)[C@@H](O[C@H]2C[C@@](C)(OC)[C@@H](O)[C@H](C)O2)[C@H](C)[C@@H](O[C@@H]2O[C@H](C)C[C@H](N(C)C)[C@H]2O)[C@](C)(OC)C[C@@H](C)C(=O)[C@H](C)[C@@H](O)[C@]1(C)O | 1.09 ± 0.015 | 0.976 ± 0.071
46 | CO[C@H]1C[C@H](O[C@@H]2/C(C)=C/C[C@@H]3C[C@@H](C[C@]4(CC[C@H](C)[C@@H](C5CCCCC5)O4)O3)OC(=O)[C@@H]3C=C(C)/C(=N/O)[C@H]4OC/C(=C\C=C\[C@@H]2C)[C@]43O)O[C@@H](C)[C@@H]1O | 1.01 ± 0.064 | 1.16 ± 0.094

Row | Compound | normalized intracellular growth (time point: T3 (3 h)) | normalized intracellular growth (time point: Tfinal (~6 h))
47 | CC(O)CC(C)(C)O (stereo unspecified) | 1.05 ± 0.086 | 0.769 ± 0.19
48 | NC[C@H]1O[C@H](O[C@H]2[C@H](O)[C@@H](O[C@H]3O[C@H](CO)[C@@H](O)[C@H](N)[C@H]3O)[C@H](N)C[C@@H]2N)[C@H](N)[C@@H](O)[C@@H]1O | 0.81 ± 0.012 | 0.554 ± 0.025
49 | NC(=O)[C@@H]1CCCN1C(=O)[C@H](Cc1c[nH]cn1)NC(=O)[C@@H]1CCC(=O)N1 | 1.02 ± 0.038 | 0.959 ± 0.044
50 | O=C(O)c1ccc[n+]([O-])c1 | 0.967 ± 0.051 | 1.05 ± 0.023
51 | CO/N=C(\C(=O)N[C@@H]1C(=O)N2C(C(=O)O)=C(COC(C)=O)CS[C@H]12)c1csc(N)n1 | 0.898 ± 0.017 | 0.178 ± 0.0072
52 | Cc1nccnc1N1CCCCC1 | 1.09 ± 0.057 | 0.933 ± 0.023
53 | O=c1cc[nH]c(=O)[nH]1 | 0.935 ± 0.09 | 0.9 ± 0.052
54 | C=C(C)[C@H]1CC=C(C)CC1 | 0.96 ± 0.013 | 1.1 ± 0.098
55 | CNC(=N)NCCC[C@H](N)C(=O)O | 1.11 ± 0.029 | 0.921 ± 0.26
56 | COc1cc2c3cc1Oc1cc(ccc1O)C[C@@H]1c4c(cc(OC)c(O)c4Oc4ccc(cc4)C[C@@H]3N(C)CC2)CC[N+]1(C)C | 0.937 ± 0.083 | 0.976 ± 0.16
57 | CCN[C@@H]1C[C@H](N)[C@@H](O[C@H]2OC(CN)=CC[C@H]2N)[C@H](O)[C@H]1O[C@H]1OC[C@](C)(O)[C@H](NC)[C@H]1O | 0.986 ± 0.033 | 0.632 ± 0.25
58 | C=C[C@H]1CN2CC[C@H]1C[C@H]2[C@H](O)c1ccnc2ccc(OC)cc12 | 0.978 ± 0.042 | 0.953 ± 0.058
59 | O=c1[nH]c(=O)n([C@H]2C[C@H](O)[C@@H](CO)O2)cc1I | 1.005 ± 0.0041 | 1.01 ± 0.2
60 | CCc1cn([C@H]2C[C@H](O)[C@@H](CO)O2)c(=O)[nH]c1=O | 1.09 ± 0.034 | 0.868 ± 0.01
61 | O=S(=O)(O)NC1CCCCC1 | 0.688 ± 0.097 | 0.748 ± 0.044
62 | OCC(S)CS (stereo unspecified) | 0.927 ± 0.011 | 1.03 ± 0.053
63 | COC(=O)N/N=C/c1c[n+]([O-])c2ccccc2[n+]1[O-] | 0.957 ± 0.032 | 0.309 ± 0.16
64 | CO/N=C(\C(=O)N[C@@H]1C(=O)N2C(C(=O)OCOC(=O)C(C)(C)C)=C(/C=C\c3scnc3C)CS[C@H]12)c1csc(N)n1 | 0.923 ± 0.047 | 0.0689 ± 0.074
65 | O=c1[nH]c(=O)n([C@H]2C[C@H](O)[C@@H](CO)O2)cc1F | 0.699 ± 0.043 | 0.209 ± 0.03
66 | CC[C@H]1OC(=O)[C@H](C)C(=O)[C@H](C)[C@@H](O[C@@H]2O[C@H](C)C[C@H](N(C)C)[C@H]2O)[C@](C)(OC)C[C@@H](C)C(=O)[C@H](C)[C@H]2N(CCCCn3cnc(-c4cccnc4)c3)C(=O)O[C@]12C | 1.01 ± 0.086 | 0.0132 ± 0.0042
67 | CCCCC(CC)COC(=O)c1ccccc1O (stereo unspecified) | 1.05 ± 0.055 | 0.89 ± 0.17
68 | COc1c2occc2cc2ccc(=O)oc12 | 1.15 ± 0.034 | 1.36 ± 0.076
